SMILES strings stand for the structures. The source made the active and inactive calls.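 Rule for the calls: active = aptamer binding inhibition above 30%, about 3 SD of noise from non-fluorescent compounds; inactive = inhibition at or below 30%.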

In this assay the target is Beta-adrenergic receptor kinase 1 (Homo sapiens) (UniProt P25098). Briefly: GRK2 binders displacing RNA aptamer, biochemical, validation, human GRK2, bead flow cytometry (AID 488806). As to conditions: bead-bound GRK2, FAM-aptamer displacement, at 10 µM, hits give high values. A general note: A flow cytometer gives signals particle by particle.
Sequence of Beta-adrenergic receptor kinase 1 (Homo sapiens) (P25098 whole entry, looked up): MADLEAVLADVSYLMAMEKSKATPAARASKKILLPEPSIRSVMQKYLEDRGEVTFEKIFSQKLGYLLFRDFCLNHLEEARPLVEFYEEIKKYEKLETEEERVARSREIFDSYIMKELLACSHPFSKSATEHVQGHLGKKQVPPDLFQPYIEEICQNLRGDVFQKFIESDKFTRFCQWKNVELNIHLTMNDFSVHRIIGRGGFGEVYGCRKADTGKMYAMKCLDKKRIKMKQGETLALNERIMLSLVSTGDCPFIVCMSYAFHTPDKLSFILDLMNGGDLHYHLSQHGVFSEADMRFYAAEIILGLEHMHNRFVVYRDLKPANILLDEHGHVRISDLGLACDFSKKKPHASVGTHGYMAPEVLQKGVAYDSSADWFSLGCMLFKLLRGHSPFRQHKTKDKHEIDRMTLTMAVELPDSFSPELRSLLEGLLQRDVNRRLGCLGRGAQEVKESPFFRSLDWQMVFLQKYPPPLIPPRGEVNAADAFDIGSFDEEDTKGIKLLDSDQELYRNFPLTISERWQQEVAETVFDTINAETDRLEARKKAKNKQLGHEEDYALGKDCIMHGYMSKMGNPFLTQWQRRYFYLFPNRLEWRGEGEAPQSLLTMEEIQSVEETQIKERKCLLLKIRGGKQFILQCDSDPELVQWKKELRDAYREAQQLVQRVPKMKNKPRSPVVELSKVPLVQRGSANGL
`CCN(CC)C(=O)N1CCN(C)CC1`: the aptamer binding inhibition was -1% (inactive).

Regarding `CC1(C)[C@@H](O)CC[C@]2(C)[C@H]3C(=O)C=C4[C@@H]5C[C@@](C)(C(=O)O)CC[C@]5(C)CC[C@@]4(C)[C@]3(C)CC[C@@H]12`, the aptamer binding inhibition was 7% (inactive).

In the case of `O=C(Nc1ccc(Cl)cn1)Nc1ccccc1Cl`, the aptamer binding inhibition is 2% (inactive). Turning to `COc1c(C=O)c(CCN(C)C(=O)c2ccc(F)cc2)cc2c1OCO2`, the aptamer binding inhibition is 4% (inactive). Under `COc1ccc(C2C3=C(CC(C)(C)CC3=O)N(C)C3=C2C(=O)CC(C)(C)C3)cc1` stands 5% (inactive); under `CC(C)(Sc1cc(C(C)(C)C)c(O)c(C(C)(C)C)c1)Sc1cc(C(C)(C)C)c(O)c(C(C)(C)C)c1`, -5% (inactive); under `CC(=O)NC(NC(=S)N1CCCCCC1)C(Cl)(Cl)Cl` (stereo unspecified), 0% (inactive). For `Cc1ccc2c(CC(=O)O)coc2c1`, the aptamer binding inhibition is 13% (inactive).

Turning to `COc1cccc(N2C(=O)CC(c3c[nH]c4ccccc34)C2=O)c1` (stereo unspecified), the aptamer binding inhibition was 1% (inactive). `CC1(CC(=O)Nc2ccccc2)NC(=S)N(c2ccccc2)N1` (stereo unspecified): the aptamer binding inhibition was 5% (inactive). As for `O=c1nc2n(c3c1oc1ccccc13)Cc1ccccc1-2`, the aptamer binding inhibition was -1% (inactive).

`COC(=O)c1ccc(NC(=O)C23CCC(C)(C(=O)O2)C3(C)C)cc1` (stereo unspecified): the aptamer binding inhibition is 2% (inactive). `c1cnc(N2CCN(Cc3ccc4c(c3)OCO4)CC2)nc1`: the aptamer binding inhibition was -1% (inactive). In the case of `CCOC(=O)C1=C(N)Oc2c(c(=O)[nH]c3ccccc23)C1c1ccccc1` (stereo unspecified), the aptamer binding inhibition was 6% (inactive). On to `CCOc1ccc2[nH]c3c(=O)n(CCc4ccc(OC)cc4)cnc3c2c1`, for which the aptamer binding inhibition is 0% (inactive).

For `CC(=O)OC(C)C[N+](C)(C)C` (stereo unspecified), the aptamer binding inhibition is 5% (inactive).

The record behind these values is PubChem BioAssay.
